# In PubChem BioAssay AID489018 (Southern Research Specialized Biocontainment Screening …, 2010):
# Hit rate of the full screen: of about 2,300 compounds, about 350 (15%) were called active. No rule for the calls is given here. The list is a sample of the results. Results with a measured potency or affinity are listed apart.
# Assay: HepG2 cell cytotoxicity, dose response, cytotoxicity control for non-replicating M. tuberculosis project (AID 489018);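 also: HepG2 human liver cells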
# Conditions: series mostly up to 20 µM
row,Compound,outcome
1,COc1ccc(C(=O)Cn2c(C)nc([N+](=O)[O-])c2Br)cc1,inactive
2,Cc1ccc2nc(/N=C(\N)NC(=O)NC3CCCCC3)nc(C)c2c1,inactive
3,O=C(COc1ccccc1)NC1CCCCC1,inactive
4,Cn1cccc1/C=N\NC(=O)C1COc2ccccc2O1 (centres undefined),inactive
5,O=C(C/C=N\OCc1ccc([N+](=O)[O-])cc1)Nc1ccc(Cl)cc1,inactive
6,O=C(NCC(c1cccs1)N1CCOCC1)c1cc([N+](=O)[O-])cc([N+](=O)[O-])c1 (centres undefined),inactive
7,OC(CNCCc1ccc(C(F)(F)F)cc1)COc1ccc2ccccc2c1 (centres undefined),inactive
8,OC(CNCCc1ccc(C(F)(F)F)cc1)COc1cccc2ccccc12 (centres undefined),inactive
9,Cn1ccsc1=NC(=O)c1ccccc1F,inactive
10,CCc1ccc(C(=O)COC(=O)c2ccc(Cl)nc2)cc1,inactive
11,Cc1cccc(NC(=O)COc2ccc(Br)cc2)n1,inactive
12,Cc1nc([N+](=O)[O-])c(Br)n1CC(=O)c1ccccc1,inactive
13,c1ccc(-c2nc3ccccn3c2NC2CCCC2)nc1,inactive
14,O=C(N/N=C/C=C/c1ccccc1)c1ccncc1,inactive
15,O=C(Nc1ccccn1)c1ccc(C(=O)c2ccccc2)cc1,inactive
16,CC(C)(C)NCc1cc(Br)ccc1OCc1cccs1,inactive
17,CC(C)CCCn1c(O)c(/C=C2/C=CC=N2)c(=O)[nH]c1=O,inactive
18,CC1=C(C)/C(=N\OS(=O)(=O)c2ccccc2)C=CC1=O,inactive
19,CN(CC(=O)Nc1ccc(C#N)cc1)Cc1ccc(Cl)c(Cl)c1,inactive
20,Nc1ccc2c(c1)oc1ccccc12,inactive
21,Cc1ccccc1-c1cc2c(nn1)-c1ccccc1C2=O,inactive
22,COc1cc(OC)cc(-c2nc3ccccc3c(=O)o2)c1,inactive
23,O=C(COC(=O)c1ccccc1)NC12CC3CC(CC(C3)C1)C2,inactive

row,Compound,outcome
1,O=C(CC(=O)c1ccccc1O)c1cccc(F)c1,inactive
2,O=C(O)c1ccc(NS(=O)(=O)/C=C/c2ccccc2)cc1O,inactive
3,CCn1c(NC(=O)C2CCCCC2)nc2ccccc21,inactive
4,Cc1cc(NC(=O)COc2ccccc2)ccc1Cl,inactive
5,O=c1cc(C(F)(F)F)[nH]c2c(C(F)(F)F)cccc12,inactive
6,CCc1nonc1NC(=O)COc1ccc(Cl)c(C)c1,inactive
7,CCOC(=O)Nc1cccc(OCC(=O)Nc2ccccc2OC)c1,inactive
8,CCOC(=O)Nc1ccc2c(c1)N(C(=O)CCN1CCOCC1)c1ccccc1S2=O (centres undefined),inactive
9,O=C(Nc1nc2ccccc2[nH]1)c1cccc(Cl)c1,inactive
10,O=C(Nc1nc2ccccc2[nH]1)c1ccc(F)cc1,inactive
11,CN1CCC(O)(c2ccc(Cl)cc2)C(C(=O)c2ccc(Cl)cc2)C1 (centres undefined),inactive
12,O=C(COc1ccc(Cl)cc1)Nc1ccccc1Cl,inactive
13,CC(C)c1ccc(OCC(=O)NCc2ccccc2)cc1,inactive
14,Cc1ccc(C)c(-c2nnc(NC(=O)C3=COCCO3)o2)c1,inactive
15,O=C(NCCc1c[nH]c2ccccc12)c1cc2ccccc2oc1=O,inactive
16,COc1ccccc1N1CCN(C(=O)c2ccc([N+](=O)[O-])s2)CC1,inactive
17,Cc1ccc(-n2cc(CNCCn3nc(C)cc3C)c(-c3ccc(F)cc3)n2)cc1,inactive
18,Fc1ccc(-c2nn(-c3ccccc3)cc2CNCc2ccccc2)cc1,inactive
19,Cc1cc(Br)ccc1OCC(=O)NNC(=O)C(=O)Nc1ccccc1,inactive
20,O=C(CCN1C(=O)/C(=C/c2ccccc2Cl)SC1=S)N1CCCC1,inactive
21,COc1cccc(OCc2nnc(-c3cccs3)o2)c1,inactive
22,Cc1ccc(Oc2c(C(N)=O)cc([N+](=O)[O-])cc2[N+](=O)[O-])cc1,inactive
23,Cc1csc(=Nc2cccnc2)n1CC1CCCCC1,inactive

row,Compound,outcome
1,CCOC(=O)c1csc(COc2ccc(OC)cc2)n1,inactive
2,COc1ccc(O)c(C(=O)CC(=O)c2ccc(F)cc2)c1,inactive
3,Cc1ccc(NC(=O)C2=C(c3ccccc3)S(=O)(=O)CCS2(=O)=O)cc1,inactive
4,CCOC(=O)C1CCN(Cc2ccc(-c3ccccc3)cc2)CC1,inactive
5,CCOC(=O)C1CCCN(Cc2ccc(OCc3ccccc3)cc2)C1 (centres undefined),inactive
6,Cc1ccc(C(=O)OCC(=O)N2CCCCCC2)c(O)c1,inactive
7,CCCCC1CCC(C(=O)Nc2ccc(S(=O)(=O)Nc3nccs3)cc2)CC1 (centres undefined),inactive
8,Cc1ccc(C(=O)N/N=C/c2cccc3ccccc23)cn1,inactive
9,Cc1nn(C)cc1/C=N/NC(=O)c1sc2ccccc2c1Cl,inactive
10,CC(C)c1nnc(NC(=O)c2cc3cc(Br)ccc3oc2=O)s1,inactive
11,O=C(OCc1ccc([N+](=O)[O-])cc1)c1ccc2ccccc2n1,inactive
12,CN(C)CC/C=C1\c2cc(Cl)ccc2Sc2cc(F)c(F)cc21,inactive
13,O=C(CN1CCN(c2ccc([N+](=O)[O-])cc2)CC1)Nc1ccccn1,inactive
14,C/C(=N\NC(=O)c1cc([N+](=O)[O-])cc([N+](=O)[O-])c1)c1ccco1,inactive
15,COc1ccc(CN=C(C#N)C2=C(O)c3ccccc3C2=O)cc1,inactive
16,O=c1c2cc(Cl)ccc2nc(-c2ccc([N+](=O)[O-])cc2)n1O,inactive
17,CCOC(=O)COn1c(-c2cccc(Cl)c2)nc2ccc([N+](=O)[O-])cc21,inactive
18,N/C(=N\OC(=O)c1cccc(Br)c1)c1ccc([N+](=O)[O-])cc1,inactive
19,O=c1c2c([N+](=O)[O-])cc([N+](=O)[O-])cc2sn1-c1ccc(Br)cc1,inactive
20,O=C(NCc1cccs1)c1cc(-c2ccc(O)cc2)on1,inactive
21,CC(C)(C)NC(=O)COC(=O)c1snc(C(=O)NC2CCCCC2)c1N,inactive
22,CCS(=O)(=O)c1c([N+](=O)[O-])ncn1C,inactive
23,COc1ccc([N+](=O)[O-])c(S(=O)(=O)c2ccc(Cl)cc2)n1,inactive

row,Compound,outcome
1,CCOC(=O)c1c(C)nc2cc(C)ccn12,inactive
2,COC(=O)c1ccc(COC(=O)c2ccccn2)cc1,inactive
3,CCc1ccc(/C=N/NC(=O)c2ccccn2)cc1,inactive
4,CCOc1ccc(C(=O)N/N=C(/C)C2C(=O)c3ccccc3C2=O)cc1,inactive
5,CCOc1ccc(C(=O)N/N=C/c2cccc3cccnc23)cc1,inactive
6,O=C1NC(=O)N(Cc2ccc(F)cc2)C(=O)/C1=C\c1ccc([N+](=O)[O-])s1,inactive
7,O=C(OCc1nnc(-c2ccccc2)o1)c1ccc(Br)o1,inactive
8,Cc1ccccc1-n1c(C)cc(/C=N/NC(=O)c2ccncc2)c1C,inactive
9,CC(C)Cn1c([N+](=O)[O-])nc2c1c(=O)[nH]c(=O)n2C,inactive
10,CN1CCC(O)(c2cccs2)C(C(=O)c2cccs2)C1 (centres undefined),inactive
11,COc1ccc(C(C#N)=C2C=CC(=NO)C=C2)cc1,inactive
12,CC/C(=C\C=C\[C@@H]1C=C[C@@H]2CCC[C@H]2[C@@H]1C(=O)c1ccc[nH]1)[C@@H]1O[C@@H]([C@@H](C)C(=O)O)CC[C@@H]1C,inactive
13,CCOc1cc(-c2sc(Nc3cc(C)ccc3OC)n[n+]2-c2ccccc2)ccc1OC,inactive
14,O=C(COc1ccc(Br)cc1)Nc1ccc([N+](=O)[O-])cn1,inactive
15,CC(=O)Nc1ccc(NC(=O)c2cc([N+](=O)[O-])cc([N+](=O)[O-])c2)cc1,inactive
16,O=C1/C(=C/C=C/c2ccccc2)Oc2c1ccc(O)c2CN1CCN(CCO)CC1,inactive
17,CC(Oc1ccc2ccccc2c1)C(=O)NNC(=S)NC(=O)c1ccco1 (centres undefined),inactive
18,CCCOc1ccc(C(=O)NNC(=S)NC(=O)c2cccs2)cc1,inactive
19,CCCOC(=O)c1ccc(NC(=O)c2ccc(Br)o2)cc1,inactive
20,CCCc1cc(=O)n2[nH]c(C)c(-c3ccccc3)c2n1,inactive
21,Cc1cc(C)nc(-n2nc(C)cc2Nc2ccccc2)n1,inactive
22,Clc1cccc(-c2ccc(CNCc3ccccn3)o2)c1,inactive
23,COc1cc(N=c2ssnc2Cl)cc(OC)c1OC,inactive

row,Compound,outcome
1,CCN(CC)c1ccc(-c2sc(Nc3ccccc3)n[n+]2-c2ccc(F)cc2)cc1,inactive
2,Cc1nn(-c2ccccc2)nc1C(=O)c1c(C)[nH]n(-c2ccccc2)c1=O,inactive
3,O=C(Nc1ncc(Cc2ccccc2Cl)s1)C1=NCCN1,inactive
4,O=C(NC1CCCCC1)c1nc2c(nnn2Cc2ccccc2Cl)c(=O)[nH]1,inactive
5,CCOC(=O)N1CCC(N2CCCC(C(=O)c3ccc4cc(OC)ccc4c3)C2)CC1 (centres undefined),inactive
6,CNC(C)C#Cc1ccc2oc3cc(C)c(C)cc3c(=O)c2c1 (centres undefined),inactive
7,CCCCOC(=O)c1ccc(NC(=O)c2nn(C)cc2Br)cc1,inactive
8,O=S1(=O)N=C(N/N=C/C=C/c2ccccc2)c2ccccc21,inactive
9,Cc1ccc(/C=C2\SC(=S)N(C3CCS(=O)(=O)C3)C2=O)o1 (centres undefined),inactive
10,CC(C)c1nnc(NC(=O)c2c(O)c3cccc4c3n(c2=O)CCC4)s1,inactive
11,O=C(NNC(=O)c1ccccc1F)c1ccc(-c2ccc(Cl)cc2)o1,inactive
12,COC(=O)c1cn(NC(=O)c2cnccn2)c(=O)c2ccccc12,inactive
13,CCOC(=O)c1cc(-c2c(Cl)cccc2Cl)no1,inactive
14,Cn1cnc([N+](=O)[O-])c1Sc1ccc([N+](=O)[O-])cc1,inactive
15,Clc1ccc(-c2ccc(CNCc3ccccn3)o2)cc1,inactive
16,Fc1ccc(-c2ccc(CNCc3ccccn3)o2)cc1Cl,inactive
17,CCOC(=O)c1cc(COc2cc(Cl)cc(Cl)c2)on1,inactive
18,Cc1cccc(OCC(=O)NNC(=O)c2cc3ccccc3oc2=O)c1,inactive
19,O=C(COc1ccc2ccccc2c1)N/N=C/c1ccccn1,inactive
20,Cc1cc(C)n2[nH]c(=O)c(N=Nc3cccc(Cl)c3)c2n1,inactive
21,CN=C1S/C(=C\c2ccc(OCC(=O)OC)c(OC)c2)C(=O)N1C,inactive
22,COc1cccc(OCCNC(=O)c2cc([N+](=O)[O-])cc([N+](=O)[O-])c2)c1,inactive
